Where “and” joins values, the source holds several entries; their conditions need not be identical. Identical values can stand only once. Screen size: about 360,000 compounds; about 2,600 (0.72%) were called active. Entries that show only a call come without a potency. About 5% were inconclusive and are not listed. For the sample, actives were picked, then their nearest neighbours and some compounds at random. Unmarked numbers belong to inactive results. Calls come from the whole dose curve; as a rule, active = well fitted inhibition curve with a large enough effect; inconclusive = small, poorly fitted or top-dose-only effect; inactive = no such curve, though single readings can be large or run the other way.
Potency is the fitted concentration of half-maximal effect.

The test can be described thus: Primary qHTS for Inhibitors of ATXN expression. Note: nearly all actives have a fitted effect of over 55% in size. The following applies: HEK-293 ATXN2-luciferase reporter, luminescence, 24 h; series mostly up to 57 µM. The source says:
University of Utah School of Medicine, Salt Lake City, Utah
Spinocerebellar ataxia type 2 (SCA2) is a multisystem neurodegenerative disease caused by a dominantly acting mutation leading to expansion of a polyQ domain in the ataxin-2 protein (ATXN2). SCA2 patients develop progressive ataxia and later lose function in other neuronal systems. Prominent parkinsonian signs develop in some patients. Like many neurodegenerative disorders, no symptomatic or disease-modifying treatments are known.
The primary objective of the proposed research is to identify compounds inhibiting ATXN2 expression and to test them for efficacy in SCA2 mouse models. We have developed a cell-based assay paired with an in vivo mouse model using identical luciferase expression constructs. This approach takes advantage of an ATXN2-luciferase transgene, with the luciferase gene flanked by the upstream and downstream portions of the ATXN2 gene. Here we describe a 5-7 dose quantitative high thoroughput screen (qHTS) for compounds lowering ATXN2 expression. We screened the NIH Molecular Libraries Small Molecule Repository (MLSMR) and NCGC's mechanistically annotated (MIPE) and drug repurposing (NPC) collections of compounds for lowering expression of an ATXN2-luciferase reporter in HEK-293 cells. The assay is a multiplexed cell viability assay to ensure target reduction in the absence of cytotoxicity. Secondary qHTS assays included a CMV-luciferase reporter expressed in HEK-293 cells as well as a biochemical assay using recombinant luciferase to detect inhibitors of the reporter enzyme. Compounds that inhibit ATXN2 expression but is not cytotoxic were selected for confirmatory and secondary screens.
PROTOCOL TABLE (as described by Inglese J, Shamu CE and Guy RK. 2007)
SEQUENCE No. (e.g., 1, 2, 3, etc.); […] (e.g., Cells, Incubation, Reagent, etc.); VALUE; DESCRIPTION.
1; Cells; 4 uL; white, solid bottom, 1536-well Greiner assay plate.
2; Incubation; 2 hr; 37 degree C in 5% humidified CO2.
3; Compounds; 23 nL; Kalypsis pintool (Wako USA) equipped with a 1536-well pin head.
4; Incubation; 24 hr; 37 degree C in 5% humidified CO2.
5; Reagent; 1 uL; Gly-Phe-7-Amino-4-trifluoromethylcoumarin.
6; Incubation; 30 min; 37 degree C in 5% humidified CO2.
7; Detection; Fluorescence; ViewLux plate reader (PerkinElmer).
8; Reagent; 3 uL; SteadyGlo luciferase solution (Promega).
9; Incubation; 5 min; room temperature.
10; Detection; Luminescence; ViewLux plate reader (PerkinElmer).
NOTES (numbers refer to Sequence numbers above)
1. S2 cells expressing ATXN2-luciferase reporter were suspended in phenol-red free DMEM and dispensed in assay plates using a Multidrop Combi dispenser (Thermo Fisher Scientific).
2. Assay plates were incubated. Evaporation was prevented by covering assay plates with metal lids containing holes to allow gas diffusion.
3. Compounds were added in a dose response manner with the final concentrations of 57, 11.4, 2.28, 0.46, 0.091, 0.018, 0.0037 uM. Vehicle-only plates, with DMSO being pin-transferred to columns 5-48, were inserted uniformly at the beginning and the end of each library to monitor and record any shifts in assay performance.
5. 125 uM Gly-Phe-7-Amino-4-trifluoromethylcoumarin (MP Biomedicals) working concentration was used at a final concentration of 25 uM.
7. To assess cell viability; the assay plates were read using the ViewLux high-throughput CCD imager (PerkinElmer), wherein single end-point fluorescence measurement was acquired (excitation 405/10; emission 540/25 nm).
8. Detection reagent SteadyGlo Luciferase (Promega) was added to the assay plate.
10. Luminescence is then measured on the ViewLux imager equipped with a clear emission filter using a 2 sec exposure. All screening operations were performed on a fully integrated robotic system (Kalypsys) containing one RX-130 and two RX-90 anthropomorphic robotic arms (Staubli).
[…]
A general note: Quantitative high-throughput screening tests each substance at several concentrations.
With `Oc1c(Cl)cc(Cl)c(Cl)c1Cc1c(O)c(Cl)cc(Cl)c1Cl`, the Potency was 28.2 µM (active).
Take `COc1ccc(C2CC(c3ccccc3)=NN2C(=O)c2ccc(Cl)c([N+](=O)[O-])c2)cc1` (centres undefined): the Potency was 28.2 µM (active).
On the same count and under the same terms, then `COc1ccc(Cl)cc1N(C)C(=O)c1cc2c(=O)oc3ccc(C)cc3c2s1`, with “inactive”; and `CCCCN1CCC(CNC(=O)c2c3n(c4ccccc24)CCCO3)CC1`, with “inactive”; and `Cc1ccc(S(=O)(=O)N2CCc3cc(C(=O)Nc4ccc(Cl)cc4C)ccc32)cc1`, with “inactive”.
The same measure, in the same setting: then `CC(C)(C)c1ccc(S(=O)(=O)Nc2ccc(O)c(Sc3nc4ccccc4s3)c2)cc1`, with “inactive”; and `COc1ccccc1CNC(=O)C(=O)NCC(c1cccs1)S(=O)(=O)c1cccs1` (centres undefined), with “inactive”.
On the same count and under the same terms, then `COc1ccc(-c2ccc(CN3C(CC(C)C)C(=O)N(Cc4cn(CC5CCCCC5)nn4)CCS3(=O)=O)cc2)cc1` (centres undefined), with “inactive”; and `CN1CCN(CCCNC(=O)c2cc3c(=O)oc4ccccc4c3s2)CC1`, with “inactive”.
As for `COc1ccc(/C=C2\SC(=O)N(CCC(=O)NC3CCS(=O)(=O)C3)C2=O)cc1` (centres undefined), the Potency entry is “inactive”.
Same read-out and setting: then `CC(=O)Nc1ccc(S(=O)(=O)N(C)c2nc3ccccc3nc2Cl)cc1`, with “inactive”; and `CN1C(=O)C[C@H](C(=O)N[C@@H](Cc2cnc[nH]2)C(=O)N2CCC[C@@H]2C(N)=O)NC1=O`, with “inactive”.
Same read-out and setting: then `CCN1CCN(C(=O)N[C@@H](C(=O)N[C@@H]2C(=O)N3[C@@H]2SC(C)(C)[C@H]3C(=O)O)c2ccccc2)C(=O)C1=O`, with “inactive”; and `COc1ccc(CS(=O)/C(Cl)=C(/Cl)C(=O)Nc2ccc(OC)nc2)cc1` (centres undefined), with 2.12 µM (active); and `OC(c1ccccc1)(c1ccccc1)C1CCN(CCCOc2ccccc2)CC1`, with “inactive”.
On to `CC(C(C)N1CC(=O)NC(=O)C1)N1CC(=O)NC(=O)C1` (centres undefined), for which the Potency entry was “inactive”.
As to `COc1cccc(C(=O)NCC(=O)OCc2cc(=O)n3ccsc3n2)c1`, the Potency result was “inactive”.
As to `CC(=O)N1CCCc2cc(S(=O)(=O)CCC(=O)N3CCN(c4ccccc4)CC3)ccc21`, the Potency entry was “inactive”.
Take `COc1cc(NC(=O)c2[nH]cnc2C(N)=O)cc(C(=O)Nc2cccc(C(F)(F)F)c2)c1`: the Potency was 10 µM (active).
Same read-out and setting: then `O=C1Nc2ccccc2NC(c2ccc3c(c2)OCO3)=C1N(Cc1ccc(F)cc1)C(=O)c1ccco1`, with “inactive”; and `CCOC(=O)N1CCN([N+]([O-])=NOc2ccc([N+](=O)[O-])cc2[N+](=O)[O-])CC1`, with “inactive”; and `CC(C)(C)NC(=O)NC(=O)COC(=O)Cc1ccc(Cl)cc1Cl`, with “inactive”.
In the case of `COc1cccc(CNCc2c(C(=O)O)n(Cc3ccc(C)cc3)c3cc(C)ccc23)c1OC`, the Potency entry was “inactive”.
The same measure, in the same setting: then `COc1cccc2sc(N(CCCN(C)C)C(=O)C(c3ccccc3)c3ccccc3)nc12`, with 22.4 µM (active); and `O=C(Cc1ccc(Cl)cc1)c1ccccc1`, with “inactive”.
Turning to `O=c1cc(CSc2ncn[nH]2)[nH]c2ccc(F)cc12`, the Potency entry was “inactive”.
On the same count and under the same terms, then `Cn1c(=O)c(C(=O)O)nn(-c2ccccc2)c1=O`, with “inactive”; and `CCOC(=O)/C(=C\c1ccc([N+](=O)[O-])cc1)C(=O)c1cc(C(C)=O)c(Nc2ccccc2)s1`, with 8.91 µM (active); and `CC(C)C[C@H]1CNC(=O)C(=O)N1C[C@H]1CCCN1C[C@H](Cc1ccc(O)cc1)N1C[C@H](CC(C)C)N(CC2CCCCCC2)C(=O)C1=O`, with “inactive”.
Take `COc1ccc(C2CC(c3ccc([N+](=O)[O-])cc3)=NN2C(C)=O)cc1` (centres undefined): the Potency entry is “inactive”.
Same read-out and setting: under `Cc1ccc(C)c(N2CCN(C(=O)CN3C(=O)COc4ccc(S(=O)(=O)N5CCCCCC5)cc43)CC2)c1` stands “inactive”.
As to `CCc1nc2c(OCc3ccc(Cl)cc3Cl)cccn2c1N(C)C(=O)C(C)C`, the Potency is 28.2 µM (active).
With `Cc1cc(Nc2ccc(Br)cc2)nc2ccccc12`, the Potency result was “inactive”.
With `CN(C)CCNC(=O)Nc1cccc(Cl)c1Cl`, the Potency entry is “inactive”.
Same read-out and setting: under `CN(C)C(=O)c1cccc(-c2cnc3c(NC=O)cc(-c4ccc(F)cc4)cn23)c1` stands 25.1 µM (active).
Turning to `CC(C)(C)CC(C)(C)NCC(O)COCCOc1ccc(Br)cc1` (centres undefined), the Potency was 22.4 µM (active).
On to `CCN(CC)CCOC(=O)c1ccc(NC(=O)CNC(=O)c2ccccc2)cc1`, for which the Potency result was “inactive”.
Still for that read-out and setting: then `COC(=O)c1cc(Cl)c(NC(C)=O)cc1OC`, with “inactive”.
In the case of `O=C(CCC(=O)Nc1ccccc1)N/N=C/c1ccccc1F`, the activity change, negative = inhibition was 10.2% [at 11.3 µM].
For the compound `COC(CCN(C)C)(c1ccccc1)c1ccccc1`, the Potency result is “inactive”.
On the same count and under the same terms, under `Cc1cc(C(=O)COC(=O)CCCN2C(=O)c3ccccc3C2=O)c(C)n1C` stands “inactive”.
For `CCC1=Nc2cc(C(=O)NCCCOC(C)C)ccc2Sc2ccc(C)cc21`, the Potency result is “inactive”.
Same read-out and setting: then `Cc1ccc(S(=O)(=O)N(CC(=O)N/N=C/c2ccc(F)cc2)c2cccc3cccnc23)cc1`, with “inactive”.
In the case of `CCC1CCCCN1CCCNC(=O)c1cc2c(Cl)nc3ccccc3c2s1` (centres undefined), the Potency was 22.4 µM (active) and 31.6 µM (active).
On the same count and under the same terms, then `Cc1cccc(-n2c(=O)c3c(c4cc(C)ccc4n3C)n(CC(=O)Nc3ccccc3Cl)c2=O)c1`, with “inactive”.
Still for that read-out and setting: under `Cc1cccc(NC(=O)CSc2nc3c(oc4ccccc43)c(=O)n2-c2ccc(F)cc2)c1` stands “inactive”; under `Cc1cccc(C(C)C)c1NC(=O)C(NS(=O)(=O)c1cccc2nsnc12)c1ccccc1` (centres undefined), “inactive”; under `Cc1ccc(NS(=O)(=O)c2cc3c(cc2Br)NC(=O)CO3)cc1C`, “inactive”.
Take `CSc1ccccc1NC(=O)CCS(=O)(=O)c1nc(-c2cccs2)cc(C(F)(F)F)n1`: the Potency entry is “inactive”.

(Values after PubChem BioAssay AID1745845 (National Center for Advancing Translational Sciences (NCATS), 2022).)
